# Rows were chosen to be rich in hits. Some 4.7% of all compounds tested hit in one or more screens of this group.
# tim10-1 inh = growth inhibitors of tim10-1 mutant yeast, primary screen, luminescence, uHTS; S. cerevisiae tim10-1 ts strain growth, BacTiter-Glo, 24 h; inhibition, % at 20 µM; 2.2% of 330,000 active;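 active = inhibition of at least 40%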;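 also: mutant grown at 25 °C; 0% = DMSO wells with yeast and 100% = wells holding no yeast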
# PfHsp90 set2 = growth inhibition of PfHsp90-expressing yeast, primary screen, antimalarial PfHsp90 inhibitor project, S. cerevisiae, BacTiter-Glo luminescence, single point, set 2. BacTiter-Glo ATP, 48 h; yeast lacking PDR1 and PDR3 efflux regulators. inhibition, % at 9.4 µM. 0.32% of 310,000 active;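 active = every replicate shows inhibition above about 80%, whatever the replicate mean, limit read from the data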;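 also: 0% = DMSO neutral controls and 100% = 20 µM radicicol positive controls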
# tim23-1 inh = growth inhibitors of tim23-1 mutant yeast, primary screen, luminescence, uHTS. 1.3% of 330,000 active. inhibition, % at 20 µM. S. cerevisiae tim23-1 growth, BacTiter-Glo luminescence, 24 h. AID 463212, 2010;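 active = growth inhibition of the mutant yeast at or above 50%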;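 also: temperature-sensitive mutant grown at 25 °C; plate controls were DMSO-treated mutant yeast for no effect and medium wells lacking yeast for full effect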
# SKKanGAS inh = S. pyogenes SKKanGAS growth inhibitors in kanamycin, primary screen, streptokinase expression inhibitor project, SKKanGAS strain, BacTiter-Glo luminescence; 6 h; inhibition, % at 7.5 µM; 1.3% of 300,000 active;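 active = mean replicate score, as percent of positive control median, at least 50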;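 also: strain carries kanamycin resistance gene driven by streptokinase promoter and grows in 40 µg/ml kanamycin; loss of luminescence reflects streptokinase promoter inhibition or plain growth inhibition; 0% = median of DMSO wells and 100% = positive control at its reference dose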
# ATG4B inh = ATG4B protease inhibitors, primary screen, biochemical, fluorescence, uHTS; Cysteine protease ATG4B (Homo sapiens), Q9Y4P1; ATG4B cleavage of LC3-PLA2, NBD-HPC fluorescence, 1 h; inhibition, % at 8.33 µM; 0.51% of 340,000 active; in the data active = inhibition above about 40%
# Target sequence (Q9Y4P1 whole entry, looked up): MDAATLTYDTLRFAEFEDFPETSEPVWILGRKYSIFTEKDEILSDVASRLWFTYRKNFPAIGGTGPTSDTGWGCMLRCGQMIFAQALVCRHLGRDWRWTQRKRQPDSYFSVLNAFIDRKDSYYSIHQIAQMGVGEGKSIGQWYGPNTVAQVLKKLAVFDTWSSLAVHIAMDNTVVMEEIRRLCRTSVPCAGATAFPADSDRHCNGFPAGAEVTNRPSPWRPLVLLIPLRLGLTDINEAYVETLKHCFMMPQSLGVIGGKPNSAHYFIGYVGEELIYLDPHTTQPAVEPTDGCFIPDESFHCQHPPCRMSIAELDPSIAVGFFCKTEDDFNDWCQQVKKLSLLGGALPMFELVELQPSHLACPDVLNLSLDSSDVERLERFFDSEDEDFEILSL
# TIM10 inh = growth inhibitors of isogenic TIM10 control yeast, primary screen, counter-screen for tim10-1 yeast inhibitor project, luminescence, uHTS; S. cerevisiae TIM10 strain growth, BacTiter-Glo luminescence, 24 h; inhibition, % at 10 µM; 1.4% of 330,000 active; AID 463195, 2010;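 active = inhibition of 40% or more at the single tested concentration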;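 also: wild-type TIM10 isogenic control strain grown at permissive 25 °C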
# ATG4B conf = ATG4B protease inhibitors, retest, confirmation, biochemical, fluorescence, single concentration; shares compounds with ATG4B inh; ATG4B protease fluorescent substrate cleavage assay; inhibition, % at 8.33 µM; 92% of 320 active; in the data active = inhibition above about 39%
# PLA2 counter = PLA2 enzyme inhibition, counter-screen for ATG4B inhibitor project, biochemical, single concentration, uHTS hits; shares compounds with ATG4B inh; purified PLA2, NBD-C6-HPC fluorescence, 45 min; inhibition, % at 8.33 µM; 66% of 1,600 active; AID 588402, 2011; in the data active = inhibition above about 50%
# Numbers without * were called inactive; . = no result shown; ! = repeats disagree.
SMILES,tim10-1 inh,PfHsp90 set2,tim23-1 inh,SKKanGAS inh,ATG4B inh,TIM10 inh,PLA2 counter,others
COc1ccc(/C=C2\SC(=S)N(CCCC(=O)NNC(=O)c3ccccc3O)C2=O)cc1,-23,4,-38,29,49*,-29,-6,
COc1ccc(CC(=O)N/N=C/c2cc(Br)cs2)cc1OC,5,9,21,-4,-6,4,.,
Nc1ccccc1Sc1ccc(C(=O)c2ccccc2C(=O)O)cc1[N+](=O)[O-],-9,-10,-4,2,-7,10,.,
c1ccc(-c2cc3ccccc3[nH]2)cc1,23,12,40,0,3,15,.,
CC1CC(C)CN(C(=O)C2CCN(S(=O)(=O)c3ccc4c(c3)CC(C)N4C(=O)C3CC3)CC2)C1 (stereo unspecified),16,8,16,-5,43*,-1,46,ATG4B conf=60*
CCC1=NN(C(=O)c2cccc(Br)c2)C(O)(c2ccc(Br)cc2)C1 (stereo unspecified),39,14,43,71*,43*,31,47,ATG4B conf=58*
Cc1ccc(Cc2cnc(NC(=O)C3=NCCN3)s2)cc1,27,.,-9,27,.,2,.,
Cc1ccc(C)c(N2CCN(C(=O)CCn3c(=S)[nH]c4cc5c(cc4c3=O)OCO5)CC2)c1,28,-11,18,29,51*,13,50*,
Cc1cccc(C)c1-n1cccc1/C=C1\SC(=S)N(c2cccc(C(=O)O)c2)C1=O,-54,-73,21,111*,91*,2,85*,
CCCOC(=O)c1c(NC(=O)CCCn2nc([N+](=O)[O-])c(Cl)c2C)sc(C(=O)OC)c1C,3,54,17,23,62*,14,57*,
Cc1ccc(/C=N/Nc2ccnc3cc(Cl)ccc23)c(C)c1,9,-6,3,95*,46*,13,40,
CCOC(=O)c1cc(NC(=O)C2C3C=CC(O3)C2C(=O)O)cc(C(=O)OCC)c1 (stereo unspecified),-8,4,6,0,0,8,.,
Cc1cc(Cl)ccc1OCC(=O)Nc1ccccc1CO,10,-7,-20,-4,7,-47,.,
O=[N+]([O-])c1cccc(-c2n[nH]c(=S)n2-c2ccc(Br)cc2)c1,15,-5,34,1,11,8,.,
Cc1cccc(CC(=O)NC2CCS(=O)(=O)C2)c1 (stereo unspecified),-11,.,-4,-3,0,-7,.,
COCCNC(=S)N/N=C(\C)c1ccc(O)cc1,7,19,13,3,7,0,.,
CCN(CC)c1ccc(C(=C2C=CC(=[N+](CC)CC)C=C2)c2ccc(N(CC)CC)cc2)cc1,.,136*,.,.,58*,.,52*,
CCCCC1C(=O)NN(c2ccccc2)C1=O (stereo unspecified),.,.,.,.,-2,.,.,
O=C(N/C(=C\c1ccccc1)C(=O)N1CCOCC1)c1ccc(Br)o1,15,0,15,1,-2,-15,.,
CCOc1ccc(NC(=O)c2cc3cc4ccc(C)cc4nc3o2)cc1,9,.,3,-15,.,-1,.,
O=S(=O)(c1ccc(-n2cnnn2)cc1)N1CCC(N2CCCCC2)CC1,4,-13,2,-12,2,11,.,
CC(C)(C)c1ccc(C(=O)Nc2ccccc2Cl)cc1,8,5,28,-1,45*,1,55*,
Cc1cc(C)cc(N(CC(=O)Nc2ccccc2-c2ccccc2)S(=O)(=O)c2ccccc2)c1,24,-13,3,2,57*,4,14,
O=C(NC(=S)Nc1sc2c(c1C(=O)O)CCCC2)c1ccccc1,-32,9,39,11,52*,5,62*,

# Screening data: PubChem BioAssay, several laboratories
